High-throughput results: PubChem BioAssay, National Center for Advancing Translational Sciences (NCATS)
Compounds with a hit are over-represented: about 21% of the library has one in this group of screens.
NS1 inh: qHTS Assay for Inhibitors of Influenza NS1 Protein Function; Potency, µM (titrated, usually from 46.1 µM), for inactives: at the highest dose activity, positive = more growth; actives 0.4% (n = 270,000); AID 2326, 2010; calls by dose curve; note: potency is the fitted concentration of half-maximal effect; actives are rising curves; nearly all actives have a fitted effect of over 50% in size
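In this qHTS, NS1 from influenza A is expressed in budding yeast, where it slows growth. Cells are switched from glucose to 2% galactose medium (pH 6.0, -URA), treated with compound, and growth recovery is read at OD600.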
Giardia FBPA inh: qHTS Assay for Inhibitors of Fructose-1,6-bisphosphate Aldolase from Giardia Lamblia. A8B2U2. purified Giardia FBPA. Potency, µM (highest dose often 59.6 µM), for inactives: at the top dose activity, negative = inhibition, most hits filed as inhibitors. actives 0.71% (n = 290,000). AID 2451, 2010; note: potency is the fitted concentration of half-maximal effect; % is set by controls: 0 for no effect and ±100 for the full control effect; nearly all actives have a fitted effect of over 55% in size
Target sequence (A8B2U2 whole entry, looked up): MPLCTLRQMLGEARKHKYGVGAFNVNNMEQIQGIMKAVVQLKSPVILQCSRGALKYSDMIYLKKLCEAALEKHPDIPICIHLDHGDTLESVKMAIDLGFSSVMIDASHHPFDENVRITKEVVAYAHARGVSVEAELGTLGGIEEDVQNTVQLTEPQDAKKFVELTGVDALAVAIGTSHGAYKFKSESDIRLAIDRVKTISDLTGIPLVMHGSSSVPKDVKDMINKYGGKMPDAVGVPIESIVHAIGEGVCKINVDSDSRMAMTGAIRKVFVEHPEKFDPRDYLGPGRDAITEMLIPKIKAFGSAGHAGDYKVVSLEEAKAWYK
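Giardia FBPA (40 nM reagent) was preincubated 10 min at RT with compound (up to 57.5 uM final), then substrate plus GAPDH/TPI/NAD/arsenate coupling system with diaphorase/resazurin was added; resorufin fluorescence (525/598 nm) was read after 20 min.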
Cycloheximide cs: Cycloheximide Counterscreen for Small Molecule Inhibitors of Shiga Toxin | cell reporter, cycloheximide protein synthesis inhibition counterscreen | max response, % | actives 12% (n = 300,000) | AID 2314, 2010; in the data active = max response mostly above about 13%, no sharp cut-off; inactive = mostly below about 14%; note: read at 38.3 µM for the half of the compounds with a filed dose; 0% is about no effect
Pf growth 48h: Primary qHTS for delayed death inhibitors of the malarial parasite plastid, 48 hour incubation; P. falciparum luciferase growth in erythrocytes, 48 h; Potency, µM (top dose mostly 28.7 µM), inactives show at the highest dose activity change, negative = inhibition, usual class: inhibitors; actives 5.9% (n = 310,000); AID 504832, 2011; note: potency is the fitted concentration of half-maximal effect; % is set by controls: 0 for no effect and ±100 for the full control effect
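Cell-based growth assay: transgenic P. falciparum expressing firefly luciferase, cultured in red cells within RPMI 1640 containing 0.5% w/v Albumax, 24 mM bicarbonate and gentamycin. A drop in luciferase activity indicates inhibition.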
Pf growth 96h: Primary qHTS for delayed death inhibitors of the malarial parasite plastid, 96 hour incubation. AID 504834, 2011. actives 6.9% (n = 320,000). P. falciparum luciferase reporter growth, 96 h. Potency, µM (series often up to 28.7 µM), for inactives: at the top dose activity change, negative = inhibition, actives largely listed as inhibitors; note: potency is the fitted concentration of half-maximal effect; % is set by controls: 0 for no effect and ±100 for the full control effect
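Readout is luminescence from an integrated firefly luciferase in P. falciparum. Red cells, 2% hematocrit and 0.05% parasitemia final, were cultured with compound through two parasite generations (96 hours) at 37 C, 5% CO2.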
Shiga toxin inh: A qHTS for Small Molecule Inhibitors of Shiga Toxin | Vero cells, Shiga toxin protein synthesis inhibition reporter | inhibition, % at 38.7 µM | actives 9.2% (n = 290,000); in the data active = inhibition mostly above about 28%, no sharp cut-off; inactive = mostly below about 43%; note: 0% is about no effect
* hit, by the source's call; ? = inconclusive; . = no result given; ! = not confirmed by another sample; [ ] = remark or other dose. Unless noted, calls come from the whole dose curve; as a rule, active = well fitted curve in the direction sought with a large enough effect; inconclusive = small, poorly fitted or top-dose-only effect, or another doubt; inactive = no such curve, though single readings can be large; an effect the other way counts as inactive or inconclusive.

SMILES | NS1 inh | Giardia FBPA inh | Cycloheximide cs | Pf growth 48h | Pf growth 96h | Shiga toxin inh
COc1ccc(Oc2cc(C)c3ccccc3n2)cc1 | -13% | -2% | 34 | 19% | ? | 69*
CCN(CC)S(=O)(=O)c1cccc(C(=O)N[C@H](C(=O)OCC(N)=O)C(C)C)c1 | 1% | 3% | -2 | -1% | . | -13
Oc1ccc(/C=N/NC(=S)Nc2cccnc2)c(O)c1O | -1% | 7.1µM* | -3 | ? | ? | -3
CCOC(=O)C1=C(C)C/C(=N\NC(=O)c2ccccc2O)CC1 | -37% | ? | 23* | ? | ? | 38
CCN1CCN(Cc2ccc(NC(=O)c3ccc(C)c(NC(=O)c4cc(-c5ccc(Br)cc5)n[nH]4)c3)cc2C(F)(F)F)CC1 | 11% | 0% | -2 | 1µM* | 1.9µM* | -3
CCOC(=O)c1c(C)n(C)c2ccc(OCC(O)CNC(CC)CO)cc12 (configuration not stated) | 2% | 0% | -2 | ? | 2.1µM* | 6
C/C(=N\OCc1nc2ccccc2c(=O)n1/N=C/c1cc(C)cc([N+](=O)[O-])c1O)c1ccccc1 | -38% | -4% | 21* | 6.6µM* | ? | 27
Cc1ccc(C)c(NC(=O)Nn2cnnc2)c1 | -5% | 1% | -2 | 18% | ? | -8
COC(=O)C1=C(c2ccc(F)cc2F)C[C@@H]2CC[C@H]1N2C(=O)NC1Cc2ccccc2C1 | . | . | . | -22% | ? | .
CC(C)N=C(NS(=O)(=O)c1cccs1)c1ccccc1 | -4% | . | 6 | -8% | 13µM* | -5
Cc1ccc(S(=O)(=O)N2CCc3nc(COc4ccccc4)c4c(c3C2)CO[C@@H](C)C4)cc1 | . | 3%[12.9 µM] | . | . | . | .
COc1ccc2oc(=O)c(C(=O)NCc3ccco3)cc2c1 | -7% | 2% | 25* | 15% | 13% | 85*
COc1cc(-c2nc(CN(C)C(C)c3ccncn3)c(C)o2)ccc1F (configuration not stated) | 1% | 0% | -3 | ? | 34% | -4
Nc1ccccc1NC(=O)NC(=O)c1ccccc1 | -18% | 6% | 41* | 91% | 245% | .
CCn1nnnc1SCC(=O)c1cccc(OC)c1 | -23% | -6% | 19* | 9% | 13% | 14
O=C(NCc1cccnc1)c1ccc2c(c1)C(=O)N(Cc1ccccc1)C2=O | -5% | . | 7 | 16% | 4.1µM* | -31
CN(C)CCN(C(=O)/C=C/c1cccs1)c1nc2c(F)cc(F)cc2s1 | 5% | 3% | -5 | 12µM* | ? | -8
CC1=Cc2ccccc2C(C#N)N1C(=O)c1ccccc1 (configuration not stated) | 5% | -3% | 7 | -3% | 4% | 47
COc1ccc(NC(=O)CN(C)C(=O)CCCc2c[nH]c3ccccc23)cc1 | . | . | . | ? | 10µM* | .
CCOC(=O)C(C)n1cnc2c(cnn2-c2ccc(Cl)cc2)c1=O (configuration not stated) | 2% | 4% | 11 | 52% | 13% | -25
Cc1ccc(OP(=O)(Oc2ccc(C)cc2)N2C=Cc3ccccc3[C@H]2C#N)cc1 | -8% | . | . | . | . | .
O=C(Nc1ccc2c(c1)OCCO2)C1CCN(C(=O)c2ccccc2)CC1 | -3% | . | 21* | 43% | ? | 106*
O=C(COc1ccccc1)N/N=C/c1ccc2c(c1)OCO2 | . | 1% | 6 | 12% | 361% | 24
Clc1ccc2c(c1)C(c1cccs1)=NNC(c1cccnc1)=N2 | 19% | 2% | -4 | -7% | 1.7µM* | 12
Cc1csc(NC(=O)COc2ccc3c(c2)CCC3)n1 | . | . | . | 385% | 271% | .
SMILES | NS1 inh | Giardia FBPA inh | Cycloheximide cs | Pf growth 48h | Pf growth 96h | Shiga toxin inh
CC(CCc1ccccc1)NC(=O)C1CCCN(C(=O)c2cc3sccc3n2C)C1 (configuration not stated) | -11% | 1% | -6 | . | -6% | -9
COc1cccc(OCc2cc(C(=O)NC3CCOCC3)no2)c1 | 6% | 7% | 46* | 30% | 0% | 82*
COc1ccccc1NC(=O)Nc1nc(CC(=O)Nc2ccc(OC)c(OC)c2)cs1 | . | . | . | ? | 5.2µM* | .
O=C(Nc1ccccc1C(=O)O)c1cc(S(=O)(=O)N2CCOCC2)c(Br)s1 | 8% | -11% | 8 | -5% | ? | 17
C#Cc1ccc([C@H]2C=C(C(=O)NC3CC3)O[C@@H](OCC)[C@@H]2CCCO)cc1 | 1% | -7% | 8 | ? | ? | 4
Cc1c(NC(=O)c2ccccc2N)cccc1C(=O)O | 7% | 1% | 25* | 182% | ? | 46*
COc1ccc(-n2nnnc2SCC(=O)c2cccc(OC)c2)cc1 | 3% | 2% | -2 | 9% | ? | 2
C=CCC(O)(C#Cc1ccccc1)c1ccccc1 (configuration not stated) | . | 10% | . | . | . | .
Cc1cc(C(=O)O)ccc1[C@H](N)C(=O)O | . | 8% | . | . | . | .
CCCOc1ccc(/C(O)=C2/C(=O)C(=O)N(CCCN3CCOCC3)C2c2ccncc2)cc1 (configuration not stated) | 10µM* | ? | 4 | ? | ? | -15
CC(NC(=O)CN1CCOCC1)c1ccc(F)cc1 (configuration not stated) | 4% | 1% | -10 | 28% | 23% | -5
CCOn1c(=O)c(-c2ccccc2)[n+]([O-])c2ccccc21 | 0% | 2% | -2 | . | 5% | -2
C=C1C(N)CC2CC1C2(C)C (configuration not stated) | . | 0% | . | . | . | .
CCOC(=O)N1CCN(c2ncnc3c2[nH]c2ccc(OC)cc23)CC1 | -53% | -1% | -2 | ? | ? | -7
Cc1cc(C)n(CC(O)COc2cccc(OCC(O)Cn3nc(C)cc3C)c2)n1 (configuration not stated) | 5% | 0% | 6 | -28% | 0% | -11
COc1cc2c(cc1OC)C(C)N(C(=O)c1cccc([N+](=O)[O-])c1)CC2 (configuration not stated) | . | 7% | -4 | -8% | 0.52µM* | -8
O=C(Nc1ccc(Nc2ccc3c(c2)C(=O)c2ccccc2C3=O)c2c1C(=O)c1ccccc1C2=O)c1ccccc1 | 0% | . | . | . | . | .
CN(Cc1ccco1)c1ncnc2ccc(-c3ccccc3C(F)(F)F)cc12 | . | 0% | . | . | . | .
O=c1c(O)c(-c2ccc(O)c(O)c2)oc2c(O)c(O)cc(O)c12 | . | 7.1µM* | . | . | . | .
